Laboratory results as given in PubChem BioAssay (NCI).
The panel holds about 83,000 compounds, 20% with a hit somewhere; the sample as a whole holds those more often.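 Assay: single dose, 48 h. Readout: percent growth (0 = no net growth; negative = cell death). Active: <10.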 Unmarked numbers belong to inactive results. The source made the active and inactive calls.

Legend:
Experiment in all cases: NCI-60 one-dose screen, 48 h (100 = growth as untreated, 0 = no growth, -100 = all killed)
Conditions in all cases: 10 µM unless noted
NCI-H23 lung = tested on: NCI-H23 lung
NCI-H226 lung = tested on: NCI-H226 lung
NCI-H322M lung = tested on: NCI-H322M lung
HOP-62 NSCLC = tested on: HOP-62 NSCLC
NCI-H460 lung = tested on: NCI-H460 lung
HOP-92 NSCLC = tested on: HOP-92 NSCLC
NCI-H522 lung = tested on: NCI-H522 lung
A549/ATCC NSCLC = tested on: A549/ATCC NSCLC
786-0 renal = tested on: 786-0 renal
COLO 205 colon = tested on: COLO 205 colon

Row | SMILES | growth (NCI-H23 lung) | growth (NCI-H226 lung) | growth (NCI-H322M lung) | growth (HOP-62 NSCLC) | growth (NCI-H460 lung) | growth (HOP-92 NSCLC) | growth (NCI-H522 lung) | growth (A549/ATCC NSCLC) | growth (786-0 renal) | growth (COLO 205 colon)
1 | O=C(CC1(O)C(=O)N(Cc2ccccc2)c2ccc(Cl)cc21)c1ccc(C(=O)NCC2CCC3(CC2)OOC2(CCCCC2)OO3)cc1 (stereo not given) | -67% (active) | -41.3% (active) | 64.2% | -65.3% (active) | -47.2% (active) | -73.2% (active) | -26.7% (active) | -55.8% (active) | -73.6% (active) | -66.5% (active)
2 | CC(=O)O[C@H](C[C@H](C(C)C)N(C)C(=O)[C@@H](NC(=O)[C@H]1CCCCN1C)C(C)(C)C)c1nc(C(=O)N[C@@H](Cc2ccccc2)C[C@H](C)C(=O)O)cs1 | 37.8% | 61.4% | 41.8% | 19.7% | 4.25% (active) | 35.3% | -24.7% (active) | 9.66% (active) | 11.1% | -59.1% (active)
3 | Nc1c(F)cc(-c2nc3cc(F)ccc3[se]2)cc1Br | 17.4% | -16.3% (active) | 46.9% | 39.8% | 3.18% (active) | 49.7% | 67.1% | 22.5% | 95.4% | 5.84% (active)
4 | C=C(C)[C@@]12OC3(/C=C/C=C/CCCCC)O[C@@H]1[C@@H]1[C@@H]4O[C@]4(CO)[C@@H](O)[C@]4(O)C(=O)C(C)=C[C@H]4[C@@]1(O3)[C@H](C)[C@H]2OC(=O)c1ccccc1 | 46.3% | 79.2% | 76.6% | 22.5% | 22.1% | 35.1% | 78.8% | 32.8% | 45.8% | 4.17% (active)
5 | CCOC(=O)[C@@H](C)C[C@H](Cc1ccccc1)NC(=O)c1csc([C@@H](C[C@H](C(C)C)N(C)C(=O)[C@H](CCC(C)C)NC(=O)[C@H]2CCCCN2C)OC(C)=O)n1 | 25.3% | 27.7% | 28.2% | 13.8% | 5.8% (active) | -1.79% (active) | -27% (active) | 8.64% (active) | 3.93% (active) | -75.2% (active)
6 | NC(=O)CNc1ccc([As]=[As]c2ccc(NCC(N)=O)cc2)cc1 (stereo not given) | 62.2% | 49.4% | 83.5% | 94% | 83.2% | 63.6% | 2.53% (active) | 81% | 29.7% | 76.8%
7 | CCOP(=O)(NC[C@H]1O[C@](O)(CO)[C@@H](O)[C@@H]1O)OCC | 97.4% | 75.9% | 112% | 91% | 105% | 93.1% | 88.3% | 96.6% | 99.8% | 102%
8 | O=C(CC1(O)C(=O)Nc2ccc(Cl)cc21)c1ccc(C(=O)NCC2CCC3(CC2)OOC2(CCCCC2)OO3)cc1 (stereo not given) | 32.1% | 53.3% | 77.7% | -55.4% (active) | -55.4% (active) | -70.3% (active) | -1.69% (active) | -55.4% (active) | -65.6% (active) | 1.29% (active)
9 | Clc1ccc(N2COOC3(OOC2)C2CC4CC(C2)CC3C4)cc1 | 22% | 95.8% | 76.4% | 45.9% | 61.5% | -23.1% (active) | -53.2% (active) | 47.4% | -4.34% (active) | 101%
10 | CC(C)(N)Cc1ccccc1 | 113% | 107% | 105% | 118% | 111% | 87.8% | 90.9% | 103% | 91.3% | 116%
11 | COC[C@@H]1C[C@@]2(C)[C@@H](CC[C@@H]3[C@@H]2CC[C@@]2(C)[C@H]3CC[C@]2(C)O)CC1=O | 108% | 106% | 105% | 107% | 101% | 100% | 73.6% | 90.6% | 94.9% | 109%
12 | CC[C@H](C)[C@H](NC(=O)[C@H]1CCCCN1C)C(=O)N(C)[C@H](C[C@@H](O)c1nc(C(=O)N[C@@H](Cc2ccccc2)C[C@H](C)C(=O)O)cs1)C(C)C | 94.8% | 99% | 105% | 82.4% | 95.6% | 57.8% | -18% (active) | 87.1% | 90.2% | 83.6%
13 | COc1cccc(/C=C/[N+](=O)[O-])c1 | 43.3% | 65.2% | 88.8% | 89.9% | 100% | 78.9% | 63.2% | 61.2% | 54.6% | 19.5%
14 | O=C(O)c1ccc([S-])cc1.[Au+].c1ccc(CN2[CH-]N(Cc3ccccc3)C(c3ccccc3)=C2c2ccccc2)cc1 | -64.8% (active) | 3.42% (active) | 7.67% (active) | -28% (active) | -29% (active) | -45% (active) | -44.9% (active) | 3.5% (active) | -70.3% (active) | -66.5% (active)
15 | C/C(=C\c1ccn(-c2ccc(N)cc2)n1)[C@@H]1C[C@@H]2O[C@]2(C)CCC[C@H](C)[C@H](O)[C@@H](C)C(=O)C(C)(C)[C@@H](O)CC(=O)O1 | 26.1% | 31.7% | 18.6% | 44.7% | 13.3% | 48.7% | 18.6% | 29.8% | 20.2% | 1.88% (active)
16 | CCOC(=O)[C@@H](C)C[C@H](Cc1ccccc1)NC(=O)c1csc([C@@H](C[C@H](C(C)C)N(C)C(=O)[C@@H](NC(=O)[C@H]2CCCCN2C)C(C)(C)C)OC(C)=O)n1 | 24.5% | 55.2% | 27.3% | 11.8% | 6.23% (active) | 28.5% | -40.3% (active) | 10.3% | 4.58% (active) | -75.6% (active)
17 | CC[C@H](C)[C@H](NC(=O)[C@H]1CCCCN1C)C(=O)N(C)[C@H](C[C@@H](OC(C)=O)c1cccc(C(=O)N[C@@H](Cc2ccccc2)C[C@H](C)C(=O)O)n1)C(C)C | 24.3% | 19.7% | 45.2% | 1.64% (active) | 7.49% (active) | 37% | -12.8% (active) | 11.4% | 23.1% | -66.1% (active)
18 | CN1CCCCC1C(C)(O)c1ccccc1 (stereo not given) | 106% | 99.7% | 101% | 92.9% | 107% | 98.6% | 89.9% | 92% | 95.1% | 114%
19 | CCOP(=O)(Cc1ccc(C#N)cc1)OCC | 99.9% | 108% | 104% | 98.5% | 108% | 76.9% | 75% | 91.2% | 101% | 108%
20 | O=[As](O)(O)c1ccccc1[As](=O)(O)O | 99.9% | 112% | 121% | 110% | 116% | 95.9% | 106% | 91.8% | 119% | 111%
21 | C[C@]12CCc3sc(NCCc4ccccc4)nc3C1=CC[C@@H]1[C@@H]2CC[C@]2(C)C(=O)CC[C@@H]12 | 66.6% | 84.1% | 91.9% | 102% | 72.8% | 66.4% | 44.1% | 87.8% | 4.36% (active) | 90.6%
22 | CN[C@]1(c2ccccc2Cl)CCCC[C@H]1NCCCN1CCN(C)CC1 | 109% | 94.5% | 106% | 93.8% | 110% | 79.1% | 93.9% | 98.5% | 92.2% | 108%
23 | CCCC(=O)O[C@@H]1C[C@H]2C[C@@H](O[C@@H]3O[C@@H](C)[C@@H](O)[C@@H](O)[C@H]3OC)C[C@@H](C[C@@H](C)/C=C/C=C\C[C@@H]3O[C@@H](C[C@@H]3C)[C@@H](O)C[C@H]3C[C@@]1(O)C(=O)O3)O2 | 25.9% | 33.3% | 88.4% | 64.8% | 47.3% | 91.6% | 21% | 46.4% | 76.6% | 39.4%
24 | COc1ccc(C(=O)c2cc(OC)c(OC)c(OC)c2)cc1OC(C)=O | 31% | 102% | 42% | 25.2% | 7.92% (active) | 50.9% | 10.3% | 22.4% | 26.5% | 16.3%
25 | COC(=O)[C@@H](C)C[C@H](Cc1ccc2ccccc2c1)NC(=O)c1csc([C@@H](C[C@H](C(C)C)N(C)C(=O)[C@@H](NC(=O)[C@H]2CCCCN2C)C(C)C)OC(C)=O)n1 | 41.7% | 80.2% | 68.6% | 64.7% | 24.2% | -5.09% (active) | 22.2% | 47.5% | 26.5% | -37.9% (active)
26 | COC(=O)[C@@H](C)C[C@H](Cc1ccccc1)NC(=O)c1csc([C@@H](C[C@H](C(C)C)N(C)C(=O)[C@@H](NC(=O)[C@H]2CCCN2C)C2CC2)OC(C)=O)n1 | 23.5% | 24.1% | 50.9% | 12.2% | 3.65% (active) | -6.22% (active) | -9.59% (active) | 13.2% | 15.6% | -63.1% (active)
